From PubChem BioAssay AID1159580 (chemical genetic matrix, 2015)
In all, about 5,500 compounds went through this assay and about 2,000 (36%) were called active. Not shown: some 18% with an inconclusive outcome. No stated cut-off is given here; in the data, active means normalized growth mostly below about 0.91 (no sharp cut-off); inconclusive means no clear call, values can overlap the other calls; inactive means mostly above about 0.92. This is one part of the list.

Test: chemical genetic growth profiling, strain panel (AID 1159580);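 further: tested at 20 µM; growth read once vehicle control cultures reached saturation at 30 °C; 1 = growth at the plate median or of vehicle wells; lower values mean less growth of the strain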
Conditions: S. cerevisiae deletion strains, growth OD

Measured: normalized growth

Oc1ccc2c3c1O[C@H]1c4[nH]c5c(c4C[C@@]4(O)[C@@H](C2)N(CC2CC2)CC[C@]314)C[C@@]1(O)[C@H]2Cc3ccc(O)c4c3[C@@]1(CCN2CC1CC1)[C@H]5O4
inactive: locus YAL013W, strain DEP1, active compounds read low 0.969 | locus YAL040C, strain CLN3, active compounds read low 1 | locus YCL061C, strain MRC1 (second series), active compounds read low 0.962 | locus YDR363W, strain ESC2, active compounds read low 1.02 | locus YER002W, strain NOP16, active compounds read low 0.996 | locus YGR078C, strain PAC10, active compounds read low 0.986 | locus YMR263W, strain SAP30, active compounds read low 0.982 | locus YMR307W, strain GAS1, active compounds read low 1.03 | locus YNL175C, strain NOP13, active compounds read low 1 | locus YNL197C, strain WHI3, active compounds read low 0.978 | locus YNL224C, strain SQS1, active compounds read low 1 | locus YNL322C, strain KRE1, active compounds read low 0.958 | locus YOR083W, strain WHI5 (second series), active compounds read low 1.01 | locus YPL241C, strain CIN2, active compounds read low 0.968
